# Source: PubChem
# Hits are enriched below; roughly 12% of the tested compounds scored in any of these assays.
# ALDH1A1 block = qHTS Assay for Inhibitors of Aldehyde Dehydrogenase 1 (ALDH1A1). actives 7.3% (n = 220,000). Purified ALDH1A1, NADH fluorescence, propionaldehyde substrate. Potency, µM (top dose mostly 75.3 µM), for the others: at the highest dose activity, negative = inhibition, most hits filed as inhibitors. Aldehyde dehydrogenase 1A1 (Homo sapiens), P00352; active = well fitted inhibition curve with a large enough effect, not every such curve was filed as active; inconclusive = small, poorly fitted or top-dose-only effect, or another doubt; inactive = no such curve, though single readings can be large or run the other way;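 also: plate controls were no enzyme wells and a reference inhibitor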
# Target sequence (P00352 whole entry, looked up): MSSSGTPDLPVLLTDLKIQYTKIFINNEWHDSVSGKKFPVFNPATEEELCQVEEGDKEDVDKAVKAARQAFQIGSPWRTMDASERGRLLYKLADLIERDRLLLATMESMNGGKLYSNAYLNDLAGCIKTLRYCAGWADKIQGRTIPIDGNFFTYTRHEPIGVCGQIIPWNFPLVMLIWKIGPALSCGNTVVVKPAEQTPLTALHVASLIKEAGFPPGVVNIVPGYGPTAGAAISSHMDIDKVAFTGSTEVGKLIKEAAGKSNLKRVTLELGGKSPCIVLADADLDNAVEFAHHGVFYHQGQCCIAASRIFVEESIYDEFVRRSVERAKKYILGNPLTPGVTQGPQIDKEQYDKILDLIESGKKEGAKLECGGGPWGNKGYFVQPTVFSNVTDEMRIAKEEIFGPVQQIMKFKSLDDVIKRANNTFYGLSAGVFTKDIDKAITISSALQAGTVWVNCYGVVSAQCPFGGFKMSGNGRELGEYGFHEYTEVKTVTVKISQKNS
# Sfp inh = qHTS Assay for Inhibitors of Bacillus subtilis Sfp phosphopantetheinyl transferase (PPTase); 4'-phosphopantetheinyl transferase ffp (Bacillus subtilis), Q9F4F7; Biochemical Sfp PPTase activity, qHTS; Potency, µM, inactives show largest response in the series, negative = inhibition, actives largely listed as inhibitors; actives 3.5% (n = 310,000);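 also: the enzyme is Sfp with the accession as filed and its product quenches rhodamine fluorescence; 0% = enzyme reaction without inhibitor and -100% = no enzyme wells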
#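 Fluorescence-quenching assay with 15 nM Sfp, 5 uM rhodamine-CoA and 12.5 uM BHQ-2-labelled ybbR peptide in pH 7.6 Hepes/MgCl2 buffer. Enzyme was pre-incubated with compound for 15 min at room temperature. Rate was taken from the 30-min fluorescence change (525/598 nm).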
# PLK1 PBD block = qHTS for Inhibitors of PLK1-PDB (polo-like kinase 1 - polo-box domain): Primary Screen. Serine/threonine-protein kinase PLK1 (Homo sapiens), P53350. Plk1 PBD binding of FITC phosphopeptide, fluorescence polarization. Potency, µM, inactives show max response, negative = inhibition, usual class: inhibitors. actives 2.8% (n = 360,000). AID 720504, 2013; also: series mostly up to about 57 µM; nearly all actives have a fitted effect of over 65% in size
# VP16 counter = VP16 counterscreen qHTS for inhibitors of ROR gamma transcriptional activity. Drosophila S2 Gal4-VP16 UAS-luciferase, luminescence, 20 h. Potency, µM (titrated, usually from 53.6 µM), for inactives: top-dose activity, negative = inhibition, most hits filed as inhibitors. actives 3.5% (n = 310,000). AID 2546, 2010;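 also: Gal4-VP16 expression switched on by copper sulfate through the metallothionein promoter; nearly all actives have a fitted effect of over 50% in size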
# RORgamma inh = qHTS for inhibitors of ROR gamma transcriptional activity; Nuclear receptor ROR-gamma (Mus musculus), P51450; Drosophila S2 Gal4-RORgamma UAS-luciferase reporter, 20 h; Potency, µM (titrated, usually from 53.6 µM), without a hit: at the highest dose activity change, negative = inhibition, usual class: inhibitors; actives 5.4% (n = 310,000); AID 2551, 2010; also: nearly all actives have a fitted effect of over 60% in size
#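 Luciferase reporter read in Schneider cells carrying Gal4-RORγ (mouse) and UAS-Photinus luciferase; cells given compound 1 h before 700 uM copper sulfate induction, then incubated 20 h at ambient temperature.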
# * marks the source's active call; other numbers are inactive results; ? = inconclusive; . = not tested or not shown; ! = repeats disagree; [ ] = another dose, or the depositor's remark. Unless noted, calls follow the shape of the dose curve; as a rule, active = well fitted curve in the direction sought with a large enough effect; inconclusive = small, poorly fitted or top-dose-only effect, or another doubt; inactive = no such curve, though single readings can be large; an effect the other way counts as inactive or inconclusive. Unless noted, % is scaled to controls: 0 for no effect and ±100 for the full control effect; potency is read from the fitted curve at half-maximal effect.
SMILES,ALDH1A1 block,Sfp inh,PLK1 PBD block,VP16 counter,RORgamma inh
CN(CC(=O)NCCc1ccc(Cl)cc1)S(=O)(=O)c1ccc2c(c1)c(=O)n(C)c(=O)n2C,-2%,6%,0%,-20%,10%
OCCN1CCN(C(=S)c2ccc(Cl)cc2)CC1,16µM*,-78%,6.7µM*,0%,-32%
CN1CCN(c2ncc3nc(-c4ccc(Cl)cc4)c(=O)n(CCC#N)c3n2)CC1,?,16%,.,-5%,15%
COc1cc(/C=C2\SC(=S)N(NC(=O)c3ccc(O)c(OC)c3)C2=O)ccc1O,.,2%,30%,?,7.1µM*
Cc1[nH]n(-c2ccccc2)c(=O)c1/C=N/NC(=O)c1ccc(O)cc1O,.,7%,-14%,7.1µM*,1.8µM*
O=c1c2ccccc2oc2cc(O)c(C3COCC(CO)C(O)C(O)C3O)c(O)c12 (centres undefined),?,79µM*,.,?,10%
Cc1cc(C(=O)CSc2ncccn2)c(C)n1Cc1ccco1,?,56µM*,-6%,-26%,-30%
CCC(c1nnnn1-c1c(C)cccc1C)N1CCCN(Cc2ccc(F)cc2)CC1 (centres undefined),.,.,-1%,.,.
CC1CN(Cc2ccco2)C(=S)NC1=O (centres undefined),.,.,-18%,.,.
Cc1cc(C)cc(OCC(=O)NNC(=O)CC(C)c2ccccc2)c1 (centres undefined),.,.,-6%,.,.
N/C(=N\OC(=O)c1ccc(Cl)cc1)c1ccn[nH]1,.,11%,1%,?,14µM*
O=C(CC1NCCc2ccccc21)Nc1ccccc1Cl (centres undefined),1%,13%,-4%,4%,-14%
O=C(NCC(c1ccco1)N1CCCCC1)c1ccc2c(c1)S(=O)(=O)c1ccccc1C2=O (centres undefined),13µM*,-1%,-9%,8%,7%
Cc1cc(C(=O)N/N=C/c2cccc(OC(=O)c3cccc(Br)c3)c2)n[nH]1,.,14%,-8%,-9%,-24%
Cc1cnc2c(N)cc(C)c(C)c2c1,.,.,0%,.,.
CCC[C@@H]1C[C@@]1(CCC)[C@@H](NC(=O)Oc1ccccc1)c1ccc(C(=O)OC)cc1,3%,13%,.,-1%,-16%
Nc1ccc(C2=Nc3cccc4cccc(c34)N2)cc1,-6%,9%,-18%,?,28%[10 µM]
O=C(C1CC1)N(Cc1ccco1)c1nc(-c2ccccc2)cs1,6.3µM*,?,-2%,-3%,-9%
NC(=S)NN=C1c2cc(S(=O)(=O)N3CCOCC3)ccc2-c2ccc(S(=O)(=O)N3CCOCC3)cc21,0%,6%,-7%,-17%,-14%[10 µM]
COCCCn1c(=O)c2sccc2n(Cc2ccc(C)cc2)c1=O,.,4%,-2%,-10%,9%
CC(C)N1CCc2c(sc(NC(=O)c3ccc(S(=O)(=O)N4CCCCC4C)cc3)c2C(N)=O)C1 (centres undefined),.,8%,1%,14µM*,?
CN1C(=O)[C@H]2[C@@H](c3ccccc3)N[C@]3(CCCN(Cc4ccc(F)cc4)C3=O)[C@H]2C1=O,.,.,4%,.,.
CCOC(=O)c1c(NC(=O)OC)sc(C(=O)N(CC)CC)c1C,?,22µM*,24µM*,0%,-36%
Cc1ccccc1N(CC(=O)NCCSCc1ccco1)S(C)(=O)=O,?,20µM*,-7%,10%,6%
CC(=O)Nc1ccc(NS(=O)(=O)c2ccc3ccccc3c2)cc1,10%,17%,7.5µM*,4%,-2%
SMILES,ALDH1A1 block,Sfp inh,PLK1 PBD block,VP16 counter,RORgamma inh
CCN(CC)C(=O)c1c(NC(=O)c2ccccc2)sc(C)c1C,0%,-1%,-2%,5%,-6%
CC1(C)C(=O)NC2=C1C(=O)C(=O)c1ccccc12,28µM*,50µM*!,.,2.8µM*,1.4µM*
O=C(CSc1n[nH]c(-c2ccco2)n1)Nc1ccc(Br)cc1,.,21%,27µM*,-21%,?
Cc1ccc(S(=O)(=O)NCCOCCNS(=O)(=O)c2ccc(C)cc2)cc1,13µM*,7%,-10%,1%,-4%[10 µM]
S=C(c1ccc(-c2cccc(Cl)c2)o1)N1CCCCC1,14µM*,-43%,?,?,?
O=S(=O)(NCc1ccco1)c1ccc(S(=O)(=O)N2CCCC2)cc1,8.9µM*,3.2µM*,-4%,0%,22%
O=C(Nc1nc2ccccc2n1CCOc1ccccc1)c1ccco1,-9%,-3%,-7%,5µM*,2µM*
O=C1CCCC2=C1C1O[C@](CCCCN3C(=O)c4ccccc4C3=O)(Cc3ccccc31)O2,.,-2%,.,-4%[10 µM],2%[10 µM]
Cc1ccccc1CNC(=O)c1[nH]c(C(F)(F)F)nc1-c1ccccc1,.,.,-6%,.,.
CCOC(=O)N1CCN(C(=O)c2cc(COc3ccc4ncccc4c3)on2)CC1,-5%,-4%,-18%,7.1µM*,?
CCOc1ccccc1NC(=O)c1ccc(S(=O)(=O)N(C)C)cc1,14µM*,-5%,1%,-5%,-9%
Cc1cccc(N2C(=S)N=C(Nc3c(C)cccc3C)C23CCOC(C)(C)C3)c1 (centres undefined),0%,8%,-4%,-7%,7%
O=C(N/N=C/C1CC2C=CC1C2)c1ccccc1O (centres undefined),.,1%,-3%,?,4.5µM*
CCN(Cc1ccccc1)C(=O)CSc1nncn1C,32µM*,8%,4%,-1%,-35%
COc1ccc([N+](=O)[O-])cc1N,-6%,.,.,8%,11%
O=C(CN1CCN(C(=O)C2CCCO2)CC1)Nc1ccc(Cl)cc1 (centres undefined),.,-6%,-3%,-4%,-2%
CN1CCN(CCc2ccc(Cl)c(Cl)c2)CC1,10%,-11%,.,6%,-10%
CO[C@@H]1CN(C)C(=O)c2cc(NC(=O)NC3CCCCC3)ccc2OC[C@@H](C)N(CC2CCOCC2)C[C@@H]1C,.,.,-1%,.,.
CCCN(CCC)C(=O)c1ccc2nc(-c3ccc(OC)c(OC)c3)c(-c3ccc(OC)c(OC)c3)nc2c1,.,-2%,-6%,3%,7%
COCCNC(=S)N/N=C(\C)c1ccc(Cl)c(Cl)c1Cl,9%,8%,-2%,7.9µM*,4µM*
N#Cc1c(C#N)c(-c2ccccc2)n(-c2ccccc2)c1N,?,2%,-13%,-2%,44%
CC1Cc2ccccc2N1C(=O)CCS(=O)(=O)c1ccc2c(c1)NC(=O)CS2 (centres undefined),.,13%,19µM*,1%,-2%
